This is part of a sample that, as a whole, favours compounds with a hit. Of some 83,000 tested, about 20% had one in any assay.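 Single-dose data. Exposure time 48 hours. Values below 10 considered active.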 Calls of active or inactive are those of the source.
How the values were obtained:
Experiment in all cases: NCI-60 one-dose screen, 48 h (100 = growth as untreated, 0 = no growth, -100 = all killed)
Conditions in all cases: 10 µM unless noted
SK-MEL-2 melanoma = test system: SK-MEL-2 melanoma
EKVX NSCLC = test system: EKVX NSCLC
SN12C renal = test system: SN12C renal
UO-31 renal = test system: UO-31 renal
ACHN renal = test system: ACHN renal
CAKI-1 renal = test system: CAKI-1 renal
A498 renal = test system: A498 renal
CCRF-CEM leukemia = test system: CCRF-CEM leukemia
MOLT-4 leukemia = test system: MOLT-4 leukemia
RPMI-8226 leukemia = test system: RPMI-8226 leukemia
OVCAR-8 ovarian = test system: OVCAR-8 ovarian
OVCAR-5 ovarian = test system: OVCAR-5 ovarian
OVCAR-4 ovarian = test system: OVCAR-4 ovarian
SK-OV-3 ovarian = test system: SK-OV-3 ovarian
IGROV1 ovarian = test system: IGROV1 ovarian
OVCAR-3 ovarian = test system: OVCAR-3 ovarian
HS 578T breast = test system: HS 578T breast
NCI/ADR-RES ovarian = test system: NCI/ADR-RES ovarian
SR leukemia = test system: SR leukemia
TK-10 renal = test system: TK-10 renal

Measured: growth

C=C1CC[C@@]2(C#N)[C@H]3[C@H](CC[C@@H]2C)[C@@H](C)C[C@@H](CC(C)(C)C#N)[C@H]13
inactive: SK-MEL-2 melanoma 61.3% | EKVX NSCLC 32.9% | SN12C renal 60.7% | UO-31 renal 14% | ACHN renal 28% | CAKI-1 renal 19% | A498 renal 51.1% | CCRF-CEM leukemia 22% | MOLT-4 leukemia 29.3% | RPMI-8226 leukemia 40.3% | OVCAR-8 ovarian 49.1% | OVCAR-5 ovarian 48.5% | OVCAR-4 ovarian 37.7% | SK-OV-3 ovarian 46.1% | IGROV1 ovarian 42.9% | OVCAR-3 ovarian 51% | HS 578T breast 30.2% | NCI/ADR-RES ovarian 35.4%

COc1ccc2sc3c(NCCO)nc4ccccc4c3c(=O)c2c1
inactive: SK-MEL-2 melanoma 107% | EKVX NSCLC 70.3% | SN12C renal 96.6% | UO-31 renal 79.4% | ACHN renal 98.1% | CAKI-1 renal 90.5% | A498 renal 48.7% | CCRF-CEM leukemia 75.3% | MOLT-4 leukemia 89.3% | SR leukemia 83.9% | OVCAR-8 ovarian 92.1% | OVCAR-5 ovarian 102% | OVCAR-4 ovarian 114% | SK-OV-3 ovarian 110% | IGROV1 ovarian 113% | OVCAR-3 ovarian 122% | HS 578T breast 95.4% | NCI/ADR-RES ovarian 99.6%

CNC(=O)c1[nH]cc(-c2ccccc2)c1-c1cc(OC)c2c(c1OC)OCO2
inactive: SK-MEL-2 melanoma 102% | EKVX NSCLC 98% | SN12C renal 91.1% | UO-31 renal 83.8% | ACHN renal 95.8% | CAKI-1 renal 76.5% | A498 renal 95.4% | CCRF-CEM leukemia 108% | MOLT-4 leukemia 101% | RPMI-8226 leukemia 105% | OVCAR-8 ovarian 100% | OVCAR-5 ovarian 101% | OVCAR-4 ovarian 106% | SK-OV-3 ovarian 108% | IGROV1 ovarian 103% | OVCAR-3 ovarian 94.9% | HS 578T breast 102% | NCI/ADR-RES ovarian 101%

COc1ccc2c(c1OC)C(=O)O[C@H]2[C@H]1c2c(cc3c(c2OC)OCO3)CCN1C
inactive: SK-MEL-2 melanoma 106% | EKVX NSCLC 95.4% | SN12C renal 100% | UO-31 renal 85.9% | ACHN renal 95.8% | CAKI-1 renal 80.3% | A498 renal 93.1% | CCRF-CEM leukemia 101% | MOLT-4 leukemia 116% | RPMI-8226 leukemia 107% | OVCAR-8 ovarian 95.8% | OVCAR-5 ovarian 96.2% | OVCAR-4 ovarian 105% | SK-OV-3 ovarian 111% | IGROV1 ovarian 102% | OVCAR-3 ovarian 124% | HS 578T breast 96.5% | NCI/ADR-RES ovarian 84.7%

Cc1c(C(=O)NCCN2CCOCC2)cn2ncnc(Oc3ccc(NC(=O)Nc4ccc(Cl)c(C(F)(F)F)c4)cc3)c12
active: SK-MEL-2 melanoma -20.8% | A498 renal -5.16% | CCRF-CEM leukemia 9.09% | MOLT-4 leukemia -3.35% | SR leukemia 1.03% | HS 578T breast -23.8%
inactive: EKVX NSCLC 25.2% | SN12C renal 21.2% | UO-31 renal 52.7% | ACHN renal 13.6% | CAKI-1 renal 30.3% | OVCAR-8 ovarian 33% | OVCAR-5 ovarian 53.3% | OVCAR-4 ovarian 31.7% | SK-OV-3 ovarian 30.6% | IGROV1 ovarian 39.3% | OVCAR-3 ovarian 16% | NCI/ADR-RES ovarian 82.1%

CCN(CC)Cc1cc(Nc2c3ccc(Cl)cc3nc3ccc(OC)cc23)ccc1O
inactive: SK-MEL-2 melanoma 101% | EKVX NSCLC 76.2% | SN12C renal 56.6% | UO-31 renal 34.2% | TK-10 renal 96.6% | ACHN renal 59.7% | CAKI-1 renal 69.8% | A498 renal 77.2% | CCRF-CEM leukemia 60.4% | MOLT-4 leukemia 22.6% | RPMI-8226 leukemia 21.7% | OVCAR-5 ovarian 51.2% | OVCAR-4 ovarian 58.6% | SK-OV-3 ovarian 54.7% | IGROV1 ovarian 29.6% | OVCAR-3 ovarian 56.6% | HS 578T breast 72.7% | NCI/ADR-RES ovarian 42.3%

N#Cc1c(-c2ccccc2)nc(SCC(=O)Nc2nc(-c3ccc(Cl)cc3)cs2)[nH]c1=O
inactive: SK-MEL-2 melanoma 92.3% | EKVX NSCLC 106% | SN12C renal 104% | UO-31 renal 83.2% | ACHN renal 103% | CAKI-1 renal 89% | A498 renal 87.7% | CCRF-CEM leukemia 92.2% | MOLT-4 leukemia 89.8% | RPMI-8226 leukemia 92.5% | OVCAR-8 ovarian 99.1% | OVCAR-5 ovarian 90.7% | OVCAR-4 ovarian 110% | SK-OV-3 ovarian 85.2% | IGROV1 ovarian 96.5% | OVCAR-3 ovarian 108% | HS 578T breast 88.6% | NCI/ADR-RES ovarian 103%

CN(C)CC#Cc1ccc2ncc(C#N)c(Nc3ccc(F)c(Cl)c3)c2c1
inactive: SK-MEL-2 melanoma 38.3% | EKVX NSCLC 30.8% | SN12C renal 35.4% | UO-31 renal 18% | TK-10 renal 27.1% | ACHN renal 10.5% | CAKI-1 renal 17.1% | CCRF-CEM leukemia 81.7% | MOLT-4 leukemia 53.7% | RPMI-8226 leukemia 50.3% | OVCAR-4 ovarian 38.1% | SK-OV-3 ovarian 17.4% | OVCAR-3 ovarian 54.9% | HS 578T breast 52.1% | NCI/ADR-RES ovarian 42.9%
active: A498 renal -11.8% | IGROV1 ovarian 3.51%

Cc1ccc(-c2nc3c(c(-c4ccccc4)nn3-c3ccccc3)c(-c3ccc(O)cc3)c2C#N)cc1
inactive: SK-MEL-2 melanoma 78.7% | EKVX NSCLC 74.5% | SN12C renal 53.7% | UO-31 renal 39.4% | TK-10 renal 38.3% | ACHN renal 67.6% | CAKI-1 renal 50.4% | A498 renal 44.2% | CCRF-CEM leukemia 39.1% | MOLT-4 leukemia 40.5% | RPMI-8226 leukemia 21.4% | OVCAR-4 ovarian 82.2% | SK-OV-3 ovarian 92.6% | IGROV1 ovarian 82.6% | OVCAR-3 ovarian 64.5% | HS 578T breast 24% | NCI/ADR-RES ovarian 81.4%

c1ccc(OCc2nnc(-c3ccc(Oc4ccccc4)cc3)o2)cc1
inactive: SK-MEL-2 melanoma 91.4% | EKVX NSCLC 96.6% | SN12C renal 99% | UO-31 renal 81.7% | ACHN renal 92.9% | CAKI-1 renal 97.1% | A498 renal 111% | CCRF-CEM leukemia 96.7% | MOLT-4 leukemia 87.6% | SR leukemia 85.8% | OVCAR-8 ovarian 99.1% | OVCAR-5 ovarian 104% | OVCAR-4 ovarian 98.7% | SK-OV-3 ovarian 96.9% | OVCAR-3 ovarian 98.3% | HS 578T breast 99% | NCI/ADR-RES ovarian 96.9%

COc1c(N2CC3CCCN(C(C)=O)C3C2)c(F)cc2c(=O)c(C(=O)N[C@H]3C(O)[C@@H](O)C(CO)O[C@H]3O)cn(C3CC3)c12 (stereo not given in full)
inactive: SK-MEL-2 melanoma 111% | EKVX NSCLC 103% | SN12C renal 98.9% | UO-31 renal 92.2% | ACHN renal 105% | CAKI-1 renal 101% | A498 renal 103% | CCRF-CEM leukemia 105% | MOLT-4 leukemia 116% | SR leukemia 108% | OVCAR-8 ovarian 107% | OVCAR-4 ovarian 110% | SK-OV-3 ovarian 115% | IGROV1 ovarian 114% | OVCAR-3 ovarian 109% | HS 578T breast 105% | NCI/ADR-RES ovarian 110%

COc1nc2ccc(C)cc2cc1-c1nc2c(cnn2-c2ccccc2)c(=O)[nH]1
inactive: SK-MEL-2 melanoma 60.5% | EKVX NSCLC 85.1% | SN12C renal 98.3% | UO-31 renal 69.4% | TK-10 renal 109% | ACHN renal 94.3% | CAKI-1 renal 86.9% | A498 renal 72.7% | CCRF-CEM leukemia 79.4% | MOLT-4 leukemia 75.2% | RPMI-8226 leukemia 80.8% | OVCAR-4 ovarian 94.9% | SK-OV-3 ovarian 73.6% | IGROV1 ovarian 77.4% | OVCAR-3 ovarian 50.2% | HS 578T breast 90.6% | NCI/ADR-RES ovarian 74.3%

COc1ccc([C@H]2c3cc(OC)c(OC)cc3C=C(C=O)C2CO)cc1OC (stereo not given in full)
inactive: SK-MEL-2 melanoma 20.8% | EKVX NSCLC 91.2% | SN12C renal 68% | UO-31 renal 68.4% | ACHN renal 57.8% | CAKI-1 renal 52.4% | A498 renal 104% | CCRF-CEM leukemia 56.4% | MOLT-4 leukemia 49.5% | RPMI-8226 leukemia 61.5% | OVCAR-8 ovarian 60.8% | OVCAR-5 ovarian 106% | OVCAR-4 ovarian 63.5% | SK-OV-3 ovarian 73.3% | IGROV1 ovarian 34.1% | HS 578T breast 14.2% | NCI/ADR-RES ovarian 70.8%
active: OVCAR-3 ovarian -30.6%

CN1CCN(Cc2ccc(NC(=O)c3ccc(C(C)(C)C)c(C#Cc4cnc5cccnn45)c3)cc2C(F)(F)F)CC1
inactive: SK-MEL-2 melanoma 33.7% | A498 renal 75.5% | OVCAR-4 ovarian 15%
active: EKVX NSCLC -32.8% | SN12C renal -67.4% | UO-31 renal -47% | ACHN renal -75.2% | CAKI-1 renal -45.1% | CCRF-CEM leukemia -36.7% | MOLT-4 leukemia -57% | SR leukemia -49.7% | OVCAR-8 ovarian -30.4% | OVCAR-5 ovarian -25.4% | SK-OV-3 ovarian -56.6% | OVCAR-3 ovarian -68.5% | HS 578T breast -24.8% | NCI/ADR-RES ovarian -43.5%

CC(=O)N1CCN(c2ccc(OCC3CO[C@](Cn4ccnc4)(c4ccc(Cl)cc4Cl)O3)cc2)CC1 (stereo not given in full)
inactive: SK-MEL-2 melanoma 86.8% | EKVX NSCLC 87.9% | SN12C renal 84.2% | UO-31 renal 53.7% | TK-10 renal 101% | ACHN renal 92.5% | CAKI-1 renal 79.6% | A498 renal 86.4% | CCRF-CEM leukemia 75.2% | MOLT-4 leukemia 77.4% | RPMI-8226 leukemia 43.8% | OVCAR-5 ovarian 91.3% | OVCAR-4 ovarian 67.6% | SK-OV-3 ovarian 95.5% | IGROV1 ovarian 80.2% | OVCAR-3 ovarian 99% | HS 578T breast 102% | NCI/ADR-RES ovarian 84.4%

CCN(CC)S(=O)(=O)c1ccc(NC(=O)CSc2nnc(C)n2-c2ccccc2)cc1
active: IGROV1 ovarian -1.42%
inactive: SK-MEL-2 melanoma 92.5% | EKVX NSCLC 107% | SN12C renal 98.1% | UO-31 renal 80.8% | ACHN renal 98.7% | CAKI-1 renal 106% | A498 renal 107% | CCRF-CEM leukemia 97.9% | MOLT-4 leukemia 96.2% | RPMI-8226 leukemia 103% | OVCAR-8 ovarian 102% | OVCAR-5 ovarian 95.4% | OVCAR-4 ovarian 102% | SK-OV-3 ovarian 105% | OVCAR-3 ovarian 116% | HS 578T breast 95.5% | NCI/ADR-RES ovarian 99.2%

COc1ccc2nc(NCCCNCCO)c3sc4ccc(F)cc4c(=O)c3c2c1
inactive: SK-MEL-2 melanoma 89% | EKVX NSCLC 61.1% | SN12C renal 58.6% | UO-31 renal 38.4% | ACHN renal 39.5% | A498 renal 25.9% | OVCAR-5 ovarian 81.7% | SK-OV-3 ovarian 90.1% | IGROV1 ovarian 41.3% | HS 578T breast 63.5% | NCI/ADR-RES ovarian 30.3%
active: CAKI-1 renal 7.45% | CCRF-CEM leukemia -20.8% | MOLT-4 leukemia -10.4% | SR leukemia -35.1% | OVCAR-8 ovarian 6.89% | OVCAR-4 ovarian -54.3% | OVCAR-3 ovarian -64.6%

From PubChem BioAssay (NCI)
